Here are results for 20 compounds from PubChem BioAssay.

Test [1] in a line: antimalarial activity against Dd2 strain (AID 2302;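 active = growth inhibition above 50% at the single 2 µM test dose, taken to imply half-maximal potency below 2 µM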;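 also: 0% = DMSO untreated growth and 100% = chloroquine plus artemisinin killed control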). As to conditions: P. falciparum Dd2 in RBCs, LDH growth readout, 72 h; at 2 µM; active compounds read high.
Test [2] is described as follows: HepG2 cytotoxicity, primary screen, cytotoxicity control for P. falciparum antimalarial project, cell-based, ATP luminescence (AID 2303;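 active = inhibition above 50%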;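 also: 0% = DMSO wells and 100% = digitonin-killed cells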). As to conditions: HepG2 viability, 24-48 h, at 10 µM, active compounds read high.
Test [3] addresses L-lactate dehydrogenase (Plasmodium falciparum (isolate CDC / Honduras)) (UniProt Q27743). The test is described as follows: PfLDH activity inhibition – cell lysate, 3D7 strain, counter-screen for P. falciparum growth inhibition project (AID 2304).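 Also: 0% = vehicle and 100% = reference inhibitor.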 As to conditions: P. falciparum 3D7 crude extract, LDH APAD/NBT absorbance; at 2 µM; active compounds read high. (In general: The purpose of a counterscreen is to sort out artefacts and off-target activity.)

Test [4] can be described thus: inhibition of 3D7 malaria parasite growth – strain 3D7 (AID 2306).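 Also: 0% = DMSO wells and 100% = chloroquine plus artemisinin control wells.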 As to conditions: P. falciparum 3D7 erythrocytic growth, LDH absorbance, 72 h; at 2 µM; active compounds read high.
Test [5] concerns the target Calcium-dependent protein kinase 1 (Plasmodium falciparum (isolate 3D7)) (UniProt P62344). The test is described as follows: PfCDPK1 kinase inhibitors, biochemical, TCAMS library (AID 1159585; cut-off not given, nearly all actives have IC50 up to about 0.98 µM;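 also: inhibitors leave more ATP so luminescence rises with inhibition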). As to conditions: recombinant PfCDPK1, Kinase-Glo ATP depletion luminescence. A general note: In Kinase-Glo more light means more ATP remaining.
Test [6] has as its target Plasmodium falciparum protein kinase 6 (PK6, PF3D7_1337100) (UniProt Q8IDW1). The test is described as follows: PfPK6 kinase inhibitors, biochemical, TCAMS library (AID 1159586). Conditions: recombinant PfPK6, Kinase-Glo ATP depletion luminescence.
For test [7], the target named is Protein kinase 7 (PK7), Plasmodium falciparum 3D7 (PF3D7_0213400) (UniProt Q7YTF7). The test is described as follows: inhibition of Plasmodium PK7 catalytic activity – biochemical, TCAMS antimalarial set, Kinase-Glo luminescence (AID 1159587). Conditions: recombinant PfPK7, Kinase-Glo ATP depletion luminescence.
Chain of Protein kinase 7 (PK7), Plasmodium falciparum 3D7 (PF3D7_0213400) (Q7YTF7 1-343): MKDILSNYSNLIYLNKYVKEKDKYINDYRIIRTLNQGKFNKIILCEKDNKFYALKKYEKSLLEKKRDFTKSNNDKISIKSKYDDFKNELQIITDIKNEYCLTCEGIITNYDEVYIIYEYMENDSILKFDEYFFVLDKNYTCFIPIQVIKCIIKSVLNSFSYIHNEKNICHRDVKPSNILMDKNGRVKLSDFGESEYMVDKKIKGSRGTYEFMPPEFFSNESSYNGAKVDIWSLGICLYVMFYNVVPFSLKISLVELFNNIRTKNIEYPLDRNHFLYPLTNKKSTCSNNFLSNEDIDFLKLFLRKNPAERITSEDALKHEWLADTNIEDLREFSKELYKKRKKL
The target in test [8] is Calcium-dependent protein kinase 4 (Plasmodium falciparum (isolate 3D7)) (UniProt Q8IBS5). The test is described as follows: PfCDPK4 kinase inhibitors, biochemical, TCAMS library (AID 1159588; cut-off not given, nearly all actives have IC50 up to about 0.91 µM). Conditions: recombinant PfCDPK4, Kinase-Glo ATP depletion luminescence.
Chain of Calcium-dependent protein kinase 4 (Plasmodium falciparum (isolate 3D7)) (Q8IBS5 whole entry, looked up): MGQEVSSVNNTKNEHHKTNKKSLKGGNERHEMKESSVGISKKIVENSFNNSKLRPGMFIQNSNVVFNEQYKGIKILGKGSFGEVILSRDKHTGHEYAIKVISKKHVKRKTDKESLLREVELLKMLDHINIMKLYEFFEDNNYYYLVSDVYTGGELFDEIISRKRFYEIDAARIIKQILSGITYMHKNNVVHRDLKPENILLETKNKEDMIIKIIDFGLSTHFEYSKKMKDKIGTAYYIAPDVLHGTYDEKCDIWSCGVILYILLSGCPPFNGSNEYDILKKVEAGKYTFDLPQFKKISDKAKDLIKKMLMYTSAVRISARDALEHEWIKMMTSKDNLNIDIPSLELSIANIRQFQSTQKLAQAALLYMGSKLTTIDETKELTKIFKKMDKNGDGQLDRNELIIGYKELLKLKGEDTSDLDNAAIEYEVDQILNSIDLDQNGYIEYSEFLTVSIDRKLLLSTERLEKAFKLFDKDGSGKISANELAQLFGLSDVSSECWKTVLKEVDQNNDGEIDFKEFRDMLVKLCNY

For some of these results: Potency and affinity values are given separately. Calls of active or inactive are those of the source. Unless noted, no rule for the calls is given here.

Chain of L-lactate dehydrogenase (Plasmodium falciparum (isolate CDC / Honduras)) (Q27743 whole entry, looked up): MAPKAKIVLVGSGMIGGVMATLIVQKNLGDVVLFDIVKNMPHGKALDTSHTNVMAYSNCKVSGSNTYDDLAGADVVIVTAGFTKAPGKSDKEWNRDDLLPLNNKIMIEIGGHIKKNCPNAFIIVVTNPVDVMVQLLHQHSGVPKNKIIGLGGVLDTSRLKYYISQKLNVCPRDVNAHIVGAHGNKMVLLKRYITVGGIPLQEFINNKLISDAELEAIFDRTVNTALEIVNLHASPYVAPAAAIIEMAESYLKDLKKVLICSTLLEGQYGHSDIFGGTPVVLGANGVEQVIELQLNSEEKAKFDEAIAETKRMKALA
Chain of Calcium-dependent protein kinase 1 (Plasmodium falciparum (isolate 3D7)) (P62344 whole entry, looked up): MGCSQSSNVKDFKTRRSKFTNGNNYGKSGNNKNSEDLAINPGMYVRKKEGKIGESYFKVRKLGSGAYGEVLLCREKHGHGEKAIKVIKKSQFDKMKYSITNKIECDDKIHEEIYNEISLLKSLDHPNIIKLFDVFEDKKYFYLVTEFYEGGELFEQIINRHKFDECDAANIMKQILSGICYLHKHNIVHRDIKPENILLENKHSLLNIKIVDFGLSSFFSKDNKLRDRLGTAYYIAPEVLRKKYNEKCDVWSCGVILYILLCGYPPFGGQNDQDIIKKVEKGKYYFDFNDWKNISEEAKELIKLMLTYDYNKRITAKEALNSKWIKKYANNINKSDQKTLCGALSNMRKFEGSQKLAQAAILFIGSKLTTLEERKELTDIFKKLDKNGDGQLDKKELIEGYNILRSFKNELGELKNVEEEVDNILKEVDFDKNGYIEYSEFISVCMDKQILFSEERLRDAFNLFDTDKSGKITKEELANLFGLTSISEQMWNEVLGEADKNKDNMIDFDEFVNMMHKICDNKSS
Chain of Plasmodium falciparum protein kinase 6 (PK6, PF3D7_1337100) (Q8IDW1 1-305): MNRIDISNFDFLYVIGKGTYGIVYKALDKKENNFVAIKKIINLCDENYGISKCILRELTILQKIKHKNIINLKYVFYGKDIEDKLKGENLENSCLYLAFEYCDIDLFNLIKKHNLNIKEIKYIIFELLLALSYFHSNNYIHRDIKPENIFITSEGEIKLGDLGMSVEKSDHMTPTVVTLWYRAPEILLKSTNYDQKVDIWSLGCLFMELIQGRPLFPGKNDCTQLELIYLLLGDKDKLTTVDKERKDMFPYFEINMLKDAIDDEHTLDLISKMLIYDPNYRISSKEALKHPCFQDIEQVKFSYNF

For orientation: inhibition means the drop in the measured response relative to a control, in per cent. For the compound `N#Cc1ccc(-c2ccc(C(=O)NC3CCN(CCN4CCc5c(cccc5C(F)(F)F)C4)CC3)cc2)cc1`, the growth inhibition is 51% (active) in test [1] and 98% (active) in test [4]. Further, the figures for the inhibition in test [2] and in test [3] were 40% (inactive) and -1% (inactive), respectively. The outcome in test [5], in test [6], in test [7] and in test [8] was inactive.
Regarding `CCOc1cc(C(=O)Nc2cccnc2)ccc1-c1nc2cc(Cl)c(Cl)cc2[nH]1`, the growth inhibition is 70% (active) in test [1] and 100% (active) in test [4]. Besides, the inhibition in test [2] is 9% (inactive); in test [3], 0% (inactive). The outcome in test [5], in test [6], in test [7] and in test [8] was inactive.
Take `Cc1ccc(NC(=O)Nc2ccccc2)cc1-c1ccc(C(=O)Nc2ccncc2)cc1`: the growth inhibition was 52% (active) in test [1] and 99% (active) in test [4]. Moreover, the inhibition in test [2] was 67% (active); in test [3], 0% (inactive). In addition, the outcome in test [5], in test [6], in test [7] and in test [8] was inactive.
As to `CN1CCCN(Cc2cccc(-c3cccc(NC(=O)c4ccc(C#N)cc4)c3)c2)CC1`, the growth inhibition in test [1] is 4% (inactive); in test [4], 89% (active). Further, the inhibition is 7% (inactive) in test [2] and 1% (inactive) in test [3]. For the same compound, the outcome in test [5], in test [6], in test [7] and in test [8] was inactive.
For the compound `Cc1ccc(OC2CCN(c3ccc(C(=O)NC4CC4)cn3)CC2)cc1`, the values for the growth inhibition in test [1] and in test [4] were 75% (active) and 87% (active), respectively. Also, the inhibition in test [2] was 11% (inactive); in test [3], 4% (inactive). The result in test [5], in test [6], in test [7] and in test [8] was inactive.
In the case of `O=C(/C=C/c1ccc(Cl)c(Cl)c1)NCCCCCN1CCC(NC(=O)c2ccc(F)cc2F)CC1`, the growth inhibition in test [1] is 11% (inactive); in test [4] it was 96% (active). Moreover, the inhibition is 17% (inactive) in test [2] and -3% (inactive) in test [3]. Further, the result in test [5], in test [6], in test [7] and in test [8] was inactive.
`CCn1cnc2c(N3CCCS3(=O)=O)cc(C(=O)N[C@@H](Cc3ccccc3)[C@H](O)CNC(C)(C)c3cccc(C(F)(F)F)c3)cc21`: the growth inhibition was 97% (active) in test [1] and 99% (active) in test [4]. The inhibition in test [2] is 9% (inactive); in test [3], -1% (inactive). The outcome in test [5], in test [6], in test [7] and in test [8] was inactive.
For the compound `CCN(CC)CCN(Cc1ccc(-c2ccc(C(F)(F)F)cc2)cc1)C(=O)Cn1c(CCc2cc(F)cc(F)c2F)nc(=O)c2ccccc21`, the values for the growth inhibition in test [1] and in test [4] were 77% (active) and 101% (active), respectively. The results for the inhibition in test [2] and in test [3] were 36% (inactive) and 1% (inactive), respectively. Also, the outcome in test [5], in test [6], in test [7] and in test [8] was inactive.
On to `O=[N+]([O-])c1cc2c(cc1C=NNc1nc(Nc3ccccc3)nc(Nc3ccccc3)n1)OCO2`, for which the figures for the growth inhibition in test [1] and in test [4] were 46% (inactive) and 98% (active), respectively. Besides, the inhibition in test [2] was -8% (inactive); in test [3] it was -2% (inactive). The outcome in test [5], in test [6], in test [7] and in test [8] was inactive.
For `CCNc1cc(C(=O)N[C@@H](Cc2ccccc2)[C@H](O)CNC(C)(C)CCCC(C)C)cc(N2CCCC2=O)c1`, the growth inhibition in test [1] is 81% (active); in test [4] it was 100% (active). Moreover, the inhibition in test [2] is -12% (inactive); in test [3] it was -1% (inactive). Besides, the result in test [5], in test [6], in test [7] and in test [8] was inactive.
As for `CCN(CC)CCN(Cc1ccc(-c2ccc(C(F)(F)F)cc2)cc1)C(=O)c1ccc(-c2ccc(NC(=O)OC)cc2C)cc1`, the growth inhibition was 42% (inactive) in test [1] and 93% (active) in test [4]. In addition, the inhibition was 66% (active) in test [2] and -6% (inactive) in test [3]. The outcome in test [5], in test [6], in test [7] and in test [8] was inactive.
`CCOCCCNc1sc(S(=O)(=O)c2ccccc2)nc1S(=O)(=O)c1ccc(C)cc1`: the growth inhibition in test [1] was 87% (active); in test [4] it was 96% (active). Also, the results for the inhibition in test [2] and in test [3] were -8% (inactive) and 1% (inactive), respectively. In addition, the result in test [5], in test [6], in test [7] and in test [8] was inactive.
With `COc1ccc(C=NNc2nc(-c3ccccc3)cc(=O)[nH]2)cc1OC`, the growth inhibition was 93% (active) in test [1] and 92% (active) in test [4]. The inhibition was 22% (inactive) in test [2] and 4% (inactive) in test [3]. Further, the result in test [5], in test [6], in test [7] and in test [8] was inactive.
As to `Cc1ccc2c(c1C)NC(=O)C21NN=C(c2ccccc2)S1` (stereo not given), the results for the growth inhibition in test [1] and in test [4] were 65% (active) and 97% (active), respectively. In addition, the results for the inhibition in test [2] and in test [3] were 31% (inactive) and 0% (inactive), respectively. The outcome in test [5], in test [6], in test [7] and in test [8] was inactive.
Regarding `CCCC1N=C(N)N=C(N)N1c1cccc(C(F)(F)F)c1` (stereo not given), the growth inhibition was 7% (inactive) in test [1] and 95% (active) in test [4]. The results for the inhibition in test [2] and in test [3] were 22% (inactive) and 5% (inactive), respectively. The outcome in test [5], in test [6], in test [7] and in test [8] was inactive.
`CCOC(=O)CCCCCNC[C@H](O)c1ccccc1`: the growth inhibition in test [1] is 0% (inactive); in test [4] it was 98% (active). For the same compound, the inhibition is 2% (inactive) in test [2] and 5% (inactive) in test [3]. Besides, the outcome in test [5], in test [6], in test [7] and in test [8] was inactive.
As for `COc1cc(NC(=O)c2sc(-c3ccc(Cl)cc3)cc2NC(=O)CN2CCCC2)ccc1OCCN1CCCC1`, the growth inhibition in test [1] is 79% (active); in test [4] it was 86% (active). Further, the inhibition is 29% (inactive) in test [2] and 3% (inactive) in test [3]. Also, the result in test [5], in test [6], in test [7] and in test [8] was inactive.
In the case of `COc1ccc(CNCc2ccc(F)cc2)cc1-c1ccc(S(=O)(=O)NCCN2CCCC2)s1`, the growth inhibition in test [1] was 65% (active); in test [4], 101% (active). Besides, the inhibition in test [2] was 61% (active); in test [3] it was -1% (inactive). For the same compound, the result in test [5], in test [6], in test [7] and in test [8] was inactive.
On to `O=C(Nc1ccnc2ccccc12)NC1CCN(Cc2ccccc2)CC1`, for which the values for the growth inhibition in test [1] and in test [4] were 43% (inactive) and 96% (active), respectively. The inhibition is 18% (inactive) in test [2] and 5% (inactive) in test [3]. Besides, the outcome in test [5], in test [6], in test [7] and in test [8] was inactive.
Turning to `Cc1cc(N)cc2[nH]c(-c3ccc(N)cc3)nc12`, the growth inhibition in test [1] was 75% (active); in test [4] it was 96% (active). The inhibition in test [2] was -7% (inactive); in test [3], -11% (inactive). The result in test [5], in test [6], in test [7] and in test [8] was inactive.
